Source: ChEMBL document CHEMBL1961873, “Compounds: GSK PKIS; Assays: Nanosyn kinase panel” (2012)

Key:
[1] = biological target: T1, Mitogen-activated protein kinase 12 (Homo sapiens) (UniProt P53778); conditions: at 1 µM;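 further: values are averaged p38gamma kinase inhibition readings, compounds tested at 1 µM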
T1 sequence (whole entry): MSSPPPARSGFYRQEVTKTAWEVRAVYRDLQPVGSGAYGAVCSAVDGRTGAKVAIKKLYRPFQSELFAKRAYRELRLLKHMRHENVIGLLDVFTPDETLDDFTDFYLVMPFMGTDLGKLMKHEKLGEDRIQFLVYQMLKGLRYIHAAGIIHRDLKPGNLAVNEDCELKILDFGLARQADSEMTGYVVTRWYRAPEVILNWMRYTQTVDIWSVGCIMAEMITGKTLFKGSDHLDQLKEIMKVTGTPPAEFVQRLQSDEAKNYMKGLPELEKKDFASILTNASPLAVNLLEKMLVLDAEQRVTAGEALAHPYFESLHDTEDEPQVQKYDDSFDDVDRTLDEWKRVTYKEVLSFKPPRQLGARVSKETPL

[2] = biological target: SRSF protein kinase 1 (Homo sapiens) (UniProt Q96SB4); conditions: at 0.1 µM
Chain of SRSF protein kinase 1 (Homo sapiens) (Q96SB4 whole entry, canonical isoform): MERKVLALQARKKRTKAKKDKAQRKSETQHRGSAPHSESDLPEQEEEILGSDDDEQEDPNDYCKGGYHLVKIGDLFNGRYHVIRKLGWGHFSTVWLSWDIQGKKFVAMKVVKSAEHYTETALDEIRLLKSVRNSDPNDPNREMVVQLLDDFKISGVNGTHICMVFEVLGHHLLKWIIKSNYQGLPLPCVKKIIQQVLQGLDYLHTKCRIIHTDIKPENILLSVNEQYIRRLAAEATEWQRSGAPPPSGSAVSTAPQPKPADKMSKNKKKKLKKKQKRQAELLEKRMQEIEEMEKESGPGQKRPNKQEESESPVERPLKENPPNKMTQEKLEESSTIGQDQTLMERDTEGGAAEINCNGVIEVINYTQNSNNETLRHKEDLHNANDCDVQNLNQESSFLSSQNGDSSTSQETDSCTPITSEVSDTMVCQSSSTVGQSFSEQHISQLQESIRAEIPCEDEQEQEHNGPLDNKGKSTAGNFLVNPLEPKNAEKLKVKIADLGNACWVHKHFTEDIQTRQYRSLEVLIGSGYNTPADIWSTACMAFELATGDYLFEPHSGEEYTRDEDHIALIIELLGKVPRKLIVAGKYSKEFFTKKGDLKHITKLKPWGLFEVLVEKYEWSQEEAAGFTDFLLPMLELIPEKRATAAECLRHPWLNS

[3] = biological target: SRSF protein kinase 1 (Homo sapiens) (UniProt Q96SB4); conditions: at 1 µM
[4] = biological target: Phosphatidylinositol 4,5-bisphosphate 3-kinase catalytic subunit alpha isoform (Homo sapiens) (UniProt P42336); conditions: at 0.1 µM
Chain of Phosphatidylinositol 4,5-bisphosphate 3-kinase catalytic subunit alpha isoform (Homo sapiens) (P42336 whole entry, canonical isoform): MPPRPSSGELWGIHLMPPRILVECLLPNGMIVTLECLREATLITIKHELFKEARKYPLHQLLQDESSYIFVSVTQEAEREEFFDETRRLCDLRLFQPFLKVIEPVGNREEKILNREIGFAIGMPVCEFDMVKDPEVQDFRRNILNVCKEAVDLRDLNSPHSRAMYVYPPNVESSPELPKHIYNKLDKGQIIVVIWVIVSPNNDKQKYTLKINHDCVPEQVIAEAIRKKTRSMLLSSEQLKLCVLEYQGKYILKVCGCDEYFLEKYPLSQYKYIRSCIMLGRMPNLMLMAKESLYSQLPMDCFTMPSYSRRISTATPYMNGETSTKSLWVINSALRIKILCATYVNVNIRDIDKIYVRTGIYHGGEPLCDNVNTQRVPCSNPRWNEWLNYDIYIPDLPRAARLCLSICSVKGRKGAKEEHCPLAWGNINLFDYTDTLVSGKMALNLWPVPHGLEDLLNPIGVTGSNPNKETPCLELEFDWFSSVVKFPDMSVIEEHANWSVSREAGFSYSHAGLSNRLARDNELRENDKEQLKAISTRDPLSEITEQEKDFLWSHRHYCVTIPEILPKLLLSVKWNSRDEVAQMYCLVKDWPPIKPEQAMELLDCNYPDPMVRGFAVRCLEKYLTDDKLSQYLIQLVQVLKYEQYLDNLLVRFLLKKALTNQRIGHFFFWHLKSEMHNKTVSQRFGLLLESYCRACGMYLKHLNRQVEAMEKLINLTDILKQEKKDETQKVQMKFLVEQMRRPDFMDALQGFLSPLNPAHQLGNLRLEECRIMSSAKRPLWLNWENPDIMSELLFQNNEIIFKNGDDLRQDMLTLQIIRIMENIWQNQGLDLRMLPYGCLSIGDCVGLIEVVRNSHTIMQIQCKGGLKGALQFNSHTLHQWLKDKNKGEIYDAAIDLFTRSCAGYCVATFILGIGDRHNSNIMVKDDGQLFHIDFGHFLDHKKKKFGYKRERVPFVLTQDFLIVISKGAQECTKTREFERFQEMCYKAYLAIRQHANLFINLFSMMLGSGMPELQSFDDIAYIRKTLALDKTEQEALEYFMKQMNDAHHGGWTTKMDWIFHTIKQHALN

[5] = biological target: Phosphatidylinositol 4,5-bisphosphate 3-kinase catalytic subunit alpha isoform (Homo sapiens) (UniProt P42336); conditions: at 1 µM
[6] = biological target: T2, Phosphatidylinositol 4,5-bisphosphate 3-kinase catalytic subunit delta isoform (Homo sapiens) (UniProt O00329); conditions: at 0.1 µM
T2 sequence (whole entry): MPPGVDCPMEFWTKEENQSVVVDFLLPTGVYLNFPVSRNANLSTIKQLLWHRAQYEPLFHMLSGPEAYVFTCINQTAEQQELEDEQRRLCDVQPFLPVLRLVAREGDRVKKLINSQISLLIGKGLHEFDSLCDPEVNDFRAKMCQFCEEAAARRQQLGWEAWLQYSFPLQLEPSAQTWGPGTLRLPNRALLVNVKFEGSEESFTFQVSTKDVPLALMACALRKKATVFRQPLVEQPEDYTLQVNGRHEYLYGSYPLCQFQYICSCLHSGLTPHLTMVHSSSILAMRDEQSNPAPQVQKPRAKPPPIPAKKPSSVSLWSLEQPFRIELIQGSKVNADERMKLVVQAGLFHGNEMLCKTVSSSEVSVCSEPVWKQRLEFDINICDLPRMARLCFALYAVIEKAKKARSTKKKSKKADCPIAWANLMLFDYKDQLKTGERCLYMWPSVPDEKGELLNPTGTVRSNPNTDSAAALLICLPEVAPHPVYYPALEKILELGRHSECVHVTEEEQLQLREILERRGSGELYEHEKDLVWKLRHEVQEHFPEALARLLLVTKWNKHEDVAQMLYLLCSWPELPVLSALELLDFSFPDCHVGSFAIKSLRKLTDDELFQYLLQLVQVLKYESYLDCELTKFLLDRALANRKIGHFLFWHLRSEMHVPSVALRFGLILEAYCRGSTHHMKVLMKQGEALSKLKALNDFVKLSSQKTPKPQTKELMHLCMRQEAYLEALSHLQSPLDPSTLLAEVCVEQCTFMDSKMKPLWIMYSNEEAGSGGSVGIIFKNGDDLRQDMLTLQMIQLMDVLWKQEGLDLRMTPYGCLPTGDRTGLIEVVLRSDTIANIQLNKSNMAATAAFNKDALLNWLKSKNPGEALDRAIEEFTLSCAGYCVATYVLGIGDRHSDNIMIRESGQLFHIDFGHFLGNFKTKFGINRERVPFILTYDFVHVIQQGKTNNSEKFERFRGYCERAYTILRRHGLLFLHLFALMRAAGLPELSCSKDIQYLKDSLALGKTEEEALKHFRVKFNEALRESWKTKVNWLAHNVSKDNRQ

[7] = biological target: T2, Phosphatidylinositol 4,5-bisphosphate 3-kinase catalytic subunit delta isoform (Homo sapiens); conditions: at 1 µM
[8] = biological target: Phosphatidylinositol 4-kinase beta (Homo sapiens) (UniProt Q9UBF8); conditions: at 0.1 µM
Chain of Phosphatidylinositol 4-kinase beta (Homo sapiens) (Q9UBF8 2-816 limits assumed): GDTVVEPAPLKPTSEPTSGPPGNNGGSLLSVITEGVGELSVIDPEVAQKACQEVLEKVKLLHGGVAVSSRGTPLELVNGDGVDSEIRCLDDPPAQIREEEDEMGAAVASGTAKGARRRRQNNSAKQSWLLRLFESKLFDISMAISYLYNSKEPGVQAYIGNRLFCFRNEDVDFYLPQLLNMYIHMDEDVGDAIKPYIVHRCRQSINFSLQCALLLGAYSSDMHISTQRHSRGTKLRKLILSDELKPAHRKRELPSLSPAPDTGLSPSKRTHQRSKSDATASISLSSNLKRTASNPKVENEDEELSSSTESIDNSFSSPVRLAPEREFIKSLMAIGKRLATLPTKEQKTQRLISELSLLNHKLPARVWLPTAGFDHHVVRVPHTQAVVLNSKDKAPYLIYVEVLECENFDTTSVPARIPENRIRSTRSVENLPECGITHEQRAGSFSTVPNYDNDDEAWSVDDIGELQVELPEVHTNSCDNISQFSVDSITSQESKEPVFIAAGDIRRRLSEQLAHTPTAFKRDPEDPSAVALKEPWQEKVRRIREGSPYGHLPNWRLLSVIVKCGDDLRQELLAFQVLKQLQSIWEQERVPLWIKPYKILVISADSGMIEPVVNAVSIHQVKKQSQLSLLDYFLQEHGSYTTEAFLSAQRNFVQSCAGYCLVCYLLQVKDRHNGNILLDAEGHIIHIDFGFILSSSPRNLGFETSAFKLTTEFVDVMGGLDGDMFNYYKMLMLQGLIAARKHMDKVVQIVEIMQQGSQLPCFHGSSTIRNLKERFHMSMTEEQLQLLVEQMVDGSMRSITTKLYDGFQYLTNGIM

[9] = biological target: Phosphatidylinositol 4-kinase beta (Homo sapiens) (UniProt Q9UBF8); conditions: at 1 µM
[10] = biological target: Sphingosine kinase 1 (Homo sapiens) (UniProt Q9NYA1); conditions: at 0.1 µM
Chain of Sphingosine kinase 1 (Homo sapiens) (Q9NYA1 whole entry): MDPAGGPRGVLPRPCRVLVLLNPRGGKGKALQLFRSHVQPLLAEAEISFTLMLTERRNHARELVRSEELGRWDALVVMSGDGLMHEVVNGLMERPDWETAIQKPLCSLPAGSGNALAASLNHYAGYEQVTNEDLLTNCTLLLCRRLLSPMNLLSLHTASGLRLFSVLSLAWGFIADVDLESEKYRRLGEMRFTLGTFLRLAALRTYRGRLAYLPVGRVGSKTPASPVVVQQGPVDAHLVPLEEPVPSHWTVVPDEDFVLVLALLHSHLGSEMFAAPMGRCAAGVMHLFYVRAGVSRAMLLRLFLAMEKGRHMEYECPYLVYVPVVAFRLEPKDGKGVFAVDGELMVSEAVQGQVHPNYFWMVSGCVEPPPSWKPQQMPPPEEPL

[11] = biological target: Sphingosine kinase 1 (Homo sapiens) (UniProt Q9NYA1); conditions: at 1 µM
[12] = biological target: T3, Sphingosine kinase 2 (Homo sapiens) (UniProt Q9NRA0); conditions: at 0.1 µM
T3 sequence (whole entry): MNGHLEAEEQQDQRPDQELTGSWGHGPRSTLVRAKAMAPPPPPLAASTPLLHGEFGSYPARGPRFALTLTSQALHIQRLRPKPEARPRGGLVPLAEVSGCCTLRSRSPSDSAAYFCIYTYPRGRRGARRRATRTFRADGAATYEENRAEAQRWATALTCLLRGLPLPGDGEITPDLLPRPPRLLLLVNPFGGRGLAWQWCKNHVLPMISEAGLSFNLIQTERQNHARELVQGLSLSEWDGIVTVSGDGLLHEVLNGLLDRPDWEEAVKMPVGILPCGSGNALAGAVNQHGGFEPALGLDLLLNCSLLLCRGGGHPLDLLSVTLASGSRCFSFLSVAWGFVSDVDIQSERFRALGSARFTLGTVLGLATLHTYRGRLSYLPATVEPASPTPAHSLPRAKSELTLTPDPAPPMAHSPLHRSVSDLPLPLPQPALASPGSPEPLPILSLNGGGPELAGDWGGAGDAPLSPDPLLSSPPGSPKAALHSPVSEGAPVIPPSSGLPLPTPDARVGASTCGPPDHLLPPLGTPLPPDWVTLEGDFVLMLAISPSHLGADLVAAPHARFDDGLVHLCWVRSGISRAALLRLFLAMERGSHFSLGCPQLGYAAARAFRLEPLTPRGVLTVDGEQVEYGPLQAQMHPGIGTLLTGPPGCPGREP

[13] = biological target: T3, Sphingosine kinase 2 (Homo sapiens); conditions: at 1 µM
[14] = biological target: Casein kinase II subunit alpha (Homo sapiens) (UniProt P68400); conditions: at 0.1 µM
Chain of Casein kinase II subunit alpha (Homo sapiens) (P68400 whole entry, looked up): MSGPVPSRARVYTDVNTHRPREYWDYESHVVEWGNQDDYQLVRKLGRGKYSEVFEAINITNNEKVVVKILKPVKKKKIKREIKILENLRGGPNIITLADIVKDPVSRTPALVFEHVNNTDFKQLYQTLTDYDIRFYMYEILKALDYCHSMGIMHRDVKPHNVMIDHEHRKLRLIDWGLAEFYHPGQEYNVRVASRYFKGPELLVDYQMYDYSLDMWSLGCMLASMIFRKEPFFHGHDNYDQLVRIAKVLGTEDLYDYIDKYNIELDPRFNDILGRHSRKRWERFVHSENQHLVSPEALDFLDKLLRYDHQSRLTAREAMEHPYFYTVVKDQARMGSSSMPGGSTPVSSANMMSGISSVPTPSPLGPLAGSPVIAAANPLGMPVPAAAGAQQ

[15] = biological target: Casein kinase II subunit alpha (Homo sapiens) (UniProt P68400); conditions: at 1 µM
[16] = biological target: T4, Inhibitor of nuclear factor kappa-B kinase subunit alpha (Homo sapiens) (UniProt O15111); conditions: at 0.1 µM
T4 sequence (whole entry): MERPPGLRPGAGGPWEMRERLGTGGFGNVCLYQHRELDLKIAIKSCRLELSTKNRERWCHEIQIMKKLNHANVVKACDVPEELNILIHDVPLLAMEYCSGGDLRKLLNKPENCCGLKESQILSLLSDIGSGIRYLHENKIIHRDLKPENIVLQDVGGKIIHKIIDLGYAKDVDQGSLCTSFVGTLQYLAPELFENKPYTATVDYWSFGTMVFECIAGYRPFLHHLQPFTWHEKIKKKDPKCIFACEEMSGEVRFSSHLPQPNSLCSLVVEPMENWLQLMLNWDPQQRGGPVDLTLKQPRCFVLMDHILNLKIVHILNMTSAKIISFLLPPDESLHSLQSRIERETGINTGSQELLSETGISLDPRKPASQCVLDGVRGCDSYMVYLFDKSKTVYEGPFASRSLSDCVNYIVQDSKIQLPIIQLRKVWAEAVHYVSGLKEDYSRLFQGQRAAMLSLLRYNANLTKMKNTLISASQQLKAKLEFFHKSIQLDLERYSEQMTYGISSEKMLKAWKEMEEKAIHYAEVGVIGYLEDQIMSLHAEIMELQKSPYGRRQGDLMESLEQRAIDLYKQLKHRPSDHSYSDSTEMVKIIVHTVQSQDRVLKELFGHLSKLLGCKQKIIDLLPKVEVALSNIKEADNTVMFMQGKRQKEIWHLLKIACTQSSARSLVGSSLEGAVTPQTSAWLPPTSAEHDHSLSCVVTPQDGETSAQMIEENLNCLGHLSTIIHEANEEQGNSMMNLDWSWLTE

[17] = biological target: T4, Inhibitor of nuclear factor kappa-B kinase subunit alpha (Homo sapiens); conditions: at 1 µM
[18] = biological target: T5, Inhibitor of nuclear factor kappa-B kinase subunit beta (Homo sapiens) (UniProt O14920); conditions: at 0.1 µM
T5 sequence (whole entry): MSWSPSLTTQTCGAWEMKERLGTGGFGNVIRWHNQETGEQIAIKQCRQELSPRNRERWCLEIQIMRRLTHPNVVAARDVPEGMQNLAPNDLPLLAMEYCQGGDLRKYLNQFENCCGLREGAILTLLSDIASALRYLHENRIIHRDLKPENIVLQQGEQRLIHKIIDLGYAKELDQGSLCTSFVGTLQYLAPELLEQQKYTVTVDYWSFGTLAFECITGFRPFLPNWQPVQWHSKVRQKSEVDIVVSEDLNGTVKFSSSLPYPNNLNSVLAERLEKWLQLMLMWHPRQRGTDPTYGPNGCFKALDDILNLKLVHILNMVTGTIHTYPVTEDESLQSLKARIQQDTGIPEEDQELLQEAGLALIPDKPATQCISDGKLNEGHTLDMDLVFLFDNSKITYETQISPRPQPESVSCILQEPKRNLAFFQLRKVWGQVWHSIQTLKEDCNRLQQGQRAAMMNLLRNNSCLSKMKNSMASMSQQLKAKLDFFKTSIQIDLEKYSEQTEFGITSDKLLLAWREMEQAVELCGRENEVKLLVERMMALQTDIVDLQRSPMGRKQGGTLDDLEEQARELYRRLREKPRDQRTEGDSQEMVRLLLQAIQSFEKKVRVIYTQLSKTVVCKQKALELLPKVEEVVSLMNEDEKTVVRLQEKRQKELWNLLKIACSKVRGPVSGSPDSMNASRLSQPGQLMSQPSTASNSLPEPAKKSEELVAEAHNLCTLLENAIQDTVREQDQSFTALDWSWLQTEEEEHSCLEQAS

[19] = biological target: T5, Inhibitor of nuclear factor kappa-B kinase subunit beta (Homo sapiens); conditions: at 1 µM
[20] = biological target: T6, Inhibitor of nuclear factor kappa-B kinase subunit epsilon (Homo sapiens) (UniProt Q14164); conditions: at 0.1 µM;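 further: mean inhibition of IKKε reported, from the GSK PKIS dataset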
T6 sequence (whole entry): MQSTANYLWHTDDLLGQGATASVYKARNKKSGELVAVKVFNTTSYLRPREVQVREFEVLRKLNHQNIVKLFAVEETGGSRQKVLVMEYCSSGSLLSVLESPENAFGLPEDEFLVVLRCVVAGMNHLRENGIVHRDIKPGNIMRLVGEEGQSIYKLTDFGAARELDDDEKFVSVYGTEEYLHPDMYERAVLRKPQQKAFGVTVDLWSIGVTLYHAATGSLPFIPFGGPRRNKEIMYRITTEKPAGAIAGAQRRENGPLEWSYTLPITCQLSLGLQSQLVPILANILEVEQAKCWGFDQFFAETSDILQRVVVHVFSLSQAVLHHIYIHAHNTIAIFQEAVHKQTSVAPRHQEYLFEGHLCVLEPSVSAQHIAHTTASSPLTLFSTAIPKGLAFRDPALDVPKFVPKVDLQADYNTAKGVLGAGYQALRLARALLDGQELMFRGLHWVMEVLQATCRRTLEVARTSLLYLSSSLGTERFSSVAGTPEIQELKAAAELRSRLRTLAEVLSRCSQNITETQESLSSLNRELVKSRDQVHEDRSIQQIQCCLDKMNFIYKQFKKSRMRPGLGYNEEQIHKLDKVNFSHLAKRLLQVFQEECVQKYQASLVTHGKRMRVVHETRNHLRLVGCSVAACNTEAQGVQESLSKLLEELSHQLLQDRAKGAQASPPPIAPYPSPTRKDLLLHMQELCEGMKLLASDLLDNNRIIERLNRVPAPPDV

COc1cc2c(cc1Nc1nc(Nc3ccsc3C(N)=O)c3cc[nH]c3n1)N(C(=O)CN(C)C)CCC2
inhibition [1]: 3.18%
inhibition [2]: -1.65%
inhibition [3]: -0.66%
inhibition [4]: -0.16%
inhibition [5]: -1%
inhibition [6]: 0.01%
inhibition [7]: -0.22%
inhibition [8]: -1.18%
inhibition [9]: -3.17%
inhibition [10]: 1.85%
inhibition [11]: 0.45%
inhibition [12]: 4.92%
inhibition [13]: -0.26%
inhibition [14]: 8.25%
inhibition [15]: 37.7%
inhibition [16]: -7.1%
inhibition [17]: -1.3%
inhibition [18]: 2.95%
inhibition [19]: -1.2%
inhibition [20]: -5.2%

NS(=O)(=O)c1ccc(-c2ccc3c(NC(=O)C4CC4)n[nH]c3c2)cc1
inhibition [1]: 0.58%
inhibition [2]: -1.31%
inhibition [3]: -2.21%
inhibition [4]: 2.7%
inhibition [5]: 3.32%
inhibition [6]: 3.34%
inhibition [7]: 8.4%
inhibition [8]: -0.87%
inhibition [9]: -1.58%
inhibition [10]: -2.63%
inhibition [11]: -1.21%
inhibition [12]: 0.08%
inhibition [13]: -0.22%
inhibition [14]: 1.12%
inhibition [15]: 1.51%
inhibition [16]: 2.81%
inhibition [17]: 3%
inhibition [18]: 3.94%
inhibition [19]: 3.28%
inhibition [20]: -0.78%

NS(=O)(=O)c1ccc(N/C=C2\C(=O)Nc3ccc4ncsc4c32)cc1
inhibition [1]: 5.04%
inhibition [2]: -3.49%
inhibition [3]: -2.8%
inhibition [4]: 4.87%
inhibition [5]: 7.04%
inhibition [6]: 2.72%
inhibition [7]: 12.7%
inhibition [8]: -2.13%
inhibition [9]: 1.22%
inhibition [10]: 0.04%
inhibition [11]: 0.02%
inhibition [12]: -1.02%
inhibition [13]: -0.93%
inhibition [14]: 7.56%
inhibition [15]: 28%
inhibition [16]: 2.29%
inhibition [17]: 14.3%
inhibition [18]: 8.87%
inhibition [19]: 13.1%
inhibition [20]: 13.3%
